Cruzain noTriton – qHTS Assay for Promiscuous and Specific Inhibitors of Cruzain (without detergent); Cruzipain (Trypanosoma cruzi), P25779; purified cruzain, Z-FR-AMC fluorescence, no detergent; Potency, µM, for the others: max response, negative = inhibition, usual class: inhibitors; hit rate 2.3% among 200,000;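 also: plate controls were enzyme without inhibitor for no effect and buffer without enzyme for full effect; nearly all actives have a fitted effect of over 40% in size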
Target sequence (P25779 123-467 limits assumed): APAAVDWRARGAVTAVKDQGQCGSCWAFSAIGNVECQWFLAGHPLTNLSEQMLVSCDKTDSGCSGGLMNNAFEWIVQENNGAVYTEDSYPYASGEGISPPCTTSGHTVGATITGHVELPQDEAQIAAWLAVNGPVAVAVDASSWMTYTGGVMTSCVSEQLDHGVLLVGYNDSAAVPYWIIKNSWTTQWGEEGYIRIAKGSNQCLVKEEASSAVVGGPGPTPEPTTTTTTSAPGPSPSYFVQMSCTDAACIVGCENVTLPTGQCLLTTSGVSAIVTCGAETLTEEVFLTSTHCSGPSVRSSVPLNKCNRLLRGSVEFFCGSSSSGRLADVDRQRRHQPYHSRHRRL
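Purified cruzain at 1.5 nM, pre-incubated 15 min with compound at room temperature in 100 mM sodium acetate pH 5.5, 5 mM DTT, 0.00005% Triton X-100. Reaction started with 2 uM Z-FR-AMC; AMC fluorescence increase over 60 s gives rate.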
Cruzain Triton – qHTS Assay for Promiscuous and Specific Inhibitors of Cruzain (with detergent) | purified cruzain, Z-FR-AMC fluorescence, 0.01% Triton | Potency, µM, for the others: max response, negative = inhibition, actives largely listed as inhibitors | hit rate 0.43% among 200,000 | AID 1478, 2009;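 also: plate controls were neutral wells for no effect and buffer without enzyme for full effect; nearly all actives have a fitted effect of over 40% in size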
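Cruzain (1.5 nM) preincubated 15 min at RT with compound in 100 mM sodium acetate pH 5.5, 5 mM DTT, 0.01% Triton X-100. Reaction started with 2 uM Z-FR-AMC; AMC fluorescence (ex 360/em 450 nm) change over 60 s gave rate.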
* hit, by the source's call. The list is not random: actives were taken first. Their share in the collection is about 2.4%. Calls follow the shape of the dose curve; as a rule, active = well fitted curve in the direction sought with a large enough effect; inconclusive = small, poorly fitted or top-dose-only effect, or another doubt; inactive = no such curve, though single readings can be large; an effect the other way counts as inactive or inconclusive. Potency is read from the fitted curve at half-maximal effect.

What do the screens show for `O=C(/C=C/c1cccc([N+](=O)[O-])c1)c1ccccc1`?
Cruzain noTriton: 4%; Cruzain Triton: -1%

Results for CN(C)c1nc(N)nc(Nc2ccccc2C#N)n1 ?
Cruzain noTriton: 7%; Cruzain Triton: -1%

What do the screens show for `CSc1ccc(C(=S)N2CCN(C(c3ccccc3)c3ccccc3)CC2)cc1`?
Cruzain noTriton: 4µM*; Cruzain Triton: -2%

What do the screens show for `O=c1oc2c(CN3CCOCC3)c(O)c(Cl)cc2c2c1CCCC2`?
Cruzain noTriton: inconclusive; Cruzain Triton: 28µM*

How did Cc1ccsc1/C=C1/SC(N2CCOCC2)=NC1=O do in these assays?
Cruzain noTriton: -1%; Cruzain Triton: -6%

How did CCCN(CCC)c1cc(C)nc2nc(-c3ccc(Cl)cc3)nn12 do in these assays?
Cruzain noTriton: -1%; Cruzain Triton: -1%

Results for CC(C)(C)C(=O)OCc1cc(=O)n2nc(C3CC3)sc2n1 ?
Cruzain noTriton: -2%; Cruzain Triton: -2%

Results for COc1ccccc1S(=O)(=O)Cc1ccc(C(=O)NCc2ccc(Cl)cc2)o1 ?
Cruzain noTriton: -9%; Cruzain Triton: -2%

How did CSc1nsc(/C=C/Nc2ccc(C)cc2)c1C#N do in these assays?
Cruzain noTriton: 3.2µM*; Cruzain Triton: -1%

What do the screens show for `Cc1ccc(Cn2cc(C(=O)c3ccc4c(c3)OCO4)c(=O)c3cc(C)ccc32)cc1`?
Cruzain noTriton: inconclusive; Cruzain Triton: -3%

How did CCc1ccccc1NC(=O)CSc1nc2c(c(-c3ccco3)c1C#N)CCCC2 do in these assays?
Cruzain noTriton: -17%; Cruzain Triton: -7%

Results for Nc1nc2nccc(-c3ccc(Cl)cc3)n2n1 ?
Cruzain noTriton: -75%; Cruzain Triton: 25µM*

What do the screens show for `COc1cc(/C=c2\sc3nc(-c4ccncc4)nn3c2=O)ccc1OC(C)=O`?
Cruzain noTriton: inconclusive; Cruzain Triton: -1%

Results for CCCc1cc(N2CCN(c3cc(Cl)ccc3C)CC2)n2cnnc2n1 ?
Cruzain noTriton: -6%; Cruzain Triton: -1%

Results for Cn1c(NC(=S)Nc2ccccc2)nc2ccccc21 ?
Cruzain noTriton: inconclusive; Cruzain Triton: 1%

What do the screens show for `O=C(COC(=O)[C@H](Cc1ccccc1)NC(=O)c1ccco1)NC(c1ccccc1)c1ccccc1`?
Cruzain noTriton: 5%; Cruzain Triton: -7%

Results for COc1ccccc1-c1noc(-c2ccc(NC(C)C)c([N+](=O)[O-])c2)n1 ?
Cruzain noTriton: 16%; Cruzain Triton: -6%

Results for Cc1ccccc1C(=O)NNC(=O)c1ccc(F)cc1 ?
Cruzain noTriton: -1%; Cruzain Triton: -2%

Results for CCc1ccc(NC(=O)c2ccc3c(c2)N(Cc2ccc(C)cc2)CCS3)cc1 ?
Cruzain noTriton: 16µM*; Cruzain Triton: -5%

What do the screens show for `CC(O)[C@@H](O)[C@H]1CNc2nc(N)[nH]c(=O)c2N1` (stereo not given in full)?
Cruzain noTriton: 7%; Cruzain Triton: -8%

How did CCOC(=O)c1cc2c(=O)n3ccccc3nc2n(CCCOC)c1=NC(=O)c1c(-c2ccccc2Cl)noc1C do in these assays?
Cruzain noTriton: -4%; Cruzain Triton: 1%

Results for CNC(=S)N/N=C/c1cn(CCOc2cccc(OC)c2)c2ccccc12 ?
Cruzain noTriton: 25µM*; Cruzain Triton: -27%

How did Cc1ccc(CNC(=O)c2cc3c(=O)n4cccc(C)c4nc3n(CC3CCCO3)c2=N)cc1 (stereo not given) do in these assays?
Cruzain noTriton: inconclusive; Cruzain Triton: -4%

What do the screens show for `CN(Cc1ccccc1)C(=O)Cn1c(=O)c2cccn2c2ccc(F)cc21`?
Cruzain noTriton: 1%; Cruzain Triton: -2%

What do the screens show for `Cc1cc(C(=O)NCC(=O)OC(C(=O)Nc2cc(C(F)(F)F)ccc2Cl)c2ccccc2)ccc1[N+](=O)[O-]` (stereo not given)?
Cruzain noTriton: 32µM*; Cruzain Triton: 4.5µM*

Results for COc1ccc(C2c3c(ccc4ccccc34)Oc3ncn4nc(CO/N=C/c5ccccc5)nc4c32)cc1 (stereo not given) ?
Cruzain noTriton: 3.2µM*; Cruzain Triton: 5%

What do the screens show for `CN1C(=O)c2ccccc2Sc2ccc(NC(=O)N3CCN(c4ccc(F)cc4)CC3)cc21`?
Cruzain noTriton: inconclusive; Cruzain Triton: -7%

What do the screens show for `N#Cc1c(NCCN)nc(NCc2ccccc2)c2c1CCN(Cc1ccccc1)C2`?
Cruzain noTriton: 7.9µM*; Cruzain Triton: -1%

Results for Cc1ccc(C)c(N2CCN(C(=O)c3cc(S(=O)(=O)N4CCCCC4)cn3C)CC2)c1 ?
Cruzain noTriton: -5%; Cruzain Triton: 1%

How did COc1ccc(N(Cc2ccccc2)S(=O)(=O)c2cccc(C(=O)NC3=NCCS3)c2)cc1 do in these assays?
Cruzain noTriton: 25µM*; Cruzain Triton: 4%

What do the screens show for `O=S(=O)(O)/C(=C\c1ccccc1)c1ccccc1` (tested in a mixture with another compound)?
Cruzain noTriton: -2%; Cruzain Triton: 3%

Results for COc1ccc(CC(=O)Nc2ccc(-c3noc(-c4cc(OC)c(OC)c(OC)c4)n3)cc2)cc1 ?
Cruzain noTriton: 5%; Cruzain Triton: -2%

Results for Cc1cccc(C(=O)N2CCc3cc(CNC(=O)c4cc5ccccc5[nH]4)ccc32)c1 ?
Cruzain noTriton: 32µM*; Cruzain Triton: -1%

Results for c1csc(C2Nc3cccc4cccc(c34)N2)c1 ?
Cruzain noTriton: 7.9µM*; Cruzain Triton: -8%

What do the screens show for `CC(C)CC(=O)Nc1ccc(C(=O)NNC(=O)C(c2ccccc2)c2ccccc2)cc1`?
Cruzain noTriton: 25µM*; Cruzain Triton: 6%

What do the screens show for `O=C(Nc1nc2ccc(SC(F)F)cc2s1)c1ccc2c(c1)S(=O)(=O)c1ccccc1C2=O`?
Cruzain noTriton: 5µM*; Cruzain Triton: -5%

How did COc1ccc(-n2c(/C=C/c3cccc(C(F)(F)F)c3)nc3ccccc3c2=O)cc1Cl do in these assays?
Cruzain noTriton: -4%; Cruzain Triton: 0%

What do the screens show for `O=C(CSc1oc(-c2ccccc2)nc1S(=O)(=O)c1ccc(Cl)cc1)c1ccccc1`?
Cruzain noTriton: inconclusive; Cruzain Triton: -8%

Results for COc1ccc(/C=C2\SC(=NCc3ccccc3)NC2=O)cc1 ?
Cruzain noTriton: 4%; Cruzain Triton: -8%

What do the screens show for `Cc1ccc(-c2noc(CN(C3CCCCC3)S(=O)(=O)c3ccc(F)cc3)n2)cc1`?
Cruzain noTriton: -20%; Cruzain Triton: -6%

How did Cc1cc(NC(=O)CN(c2cccc(C)c2C)S(=O)(=O)c2ccccc2)ccc1Br do in these assays?
Cruzain noTriton: 6.3µM*; Cruzain Triton: -3%

Results for Cc1cc(NC(=O)CCCN2C(=O)/C(=C/c3cccs3)SC2=S)no1 ?
Cruzain noTriton: inconclusive; Cruzain Triton: -5%

How did O=C1CN(C(=O)COC(=O)Cc2ccsc2)c2ccccc2N1 do in these assays?
Cruzain noTriton: -3%; Cruzain Triton: -2%

How did C/C=C1\CC2C=CC1C2 (stereo not given) do in these assays?
Cruzain noTriton: -3%; Cruzain Triton: 1%

How did Cc1nc2nc(NCc3ccc(Br)cc3)[nH]n2c(=O)c1Cc1ccccc1 do in these assays?
Cruzain noTriton: 1%; Cruzain Triton: -1%

Screening data (PubChem BioAssay)
